The values that follow come from PubChem BioAssay.

Values without a mark were called inactive. For some of these results: Potency and affinity values are given separately. Activity calls are given as the source filed them. Unless noted, the rule behind the calls is not given here.

A short description of assay [1]: antimalarial activity against Dd2 strain (AID 2302;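 active = growth inhibition above 50% at the single 2 µM test dose, taken to imply half-maximal potency below 2 µM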;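 note: 0% = DMSO untreated growth and 100% = chloroquine plus artemisinin killed control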). Conditions: P. falciparum Dd2 in RBCs, LDH growth readout, 72 h; at 2 µM; stronger effect = higher value.
Assay [2] is described as follows: HepG2 cytotoxicity, primary screen, cytotoxicity control for P. falciparum antimalarial project, cell-based, ATP luminescence (AID 2303;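 active = inhibition above 50%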;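 note: 0% = DMSO wells and 100% = digitonin-killed cells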). The settings on record: HepG2 viability, 24-48 h, at 10 µM, stronger effect = higher value.
In assay [3] the target is L-lactate dehydrogenase (Plasmodium falciparum (isolate CDC / Honduras)) (UniProt Q27743). Put plainly: PfLDH activity inhibition – cell lysate, 3D7 strain, counter-screen for P. falciparum growth inhibition project (AID 2304).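 Note: 0% = vehicle and 100% = reference inhibitor.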 The settings on record: P. falciparum 3D7 crude extract, LDH APAD/NBT absorbance; at 2 µM; stronger effect = higher value. (In general: Counterscreens check selectivity or assay interference.)

The nature of assay [4]: inhibition of 3D7 malaria parasite growth – strain 3D7 (AID 2306).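 Note: 0% = DMSO wells and 100% = chloroquine plus artemisinin control wells.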 Conditions: P. falciparum 3D7 erythrocytic growth, LDH absorbance, 72 h; at 2 µM; stronger effect = higher value.
Assay [5] deals with Calcium-dependent protein kinase 1 (Plasmodium falciparum (isolate 3D7)) (UniProt P62344). As to the kind of experiment: PfCDPK1 kinase inhibitors, biochemical, TCAMS library (AID 1159585; cut-off not given, nearly all actives have IC50 up to about 0.98 µM;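 note: inhibitors leave more ATP so luminescence rises with inhibition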). Conditions: recombinant PfCDPK1, Kinase-Glo ATP depletion luminescence. In general terms: Kinase-Glo measures the ATP left after a reaction by luminescence.
Assay [6] concerns the target Plasmodium falciparum protein kinase 6 (PK6, PF3D7_1337100) (UniProt Q8IDW1). As to the kind of experiment: PfPK6 kinase inhibitors, biochemical, TCAMS library (AID 1159586). Conditions: recombinant PfPK6, Kinase-Glo ATP depletion luminescence.
The target of assay [7] is Protein kinase 7 (PK7), Plasmodium falciparum 3D7 (PF3D7_0213400) (UniProt Q7YTF7). Put plainly: inhibition of Plasmodium PK7 catalytic activity – biochemical, TCAMS antimalarial set, Kinase-Glo luminescence (AID 1159587). Conditions: recombinant PfPK7, Kinase-Glo ATP depletion luminescence.
Assay [8] deals with Calcium-dependent protein kinase 4 (Plasmodium falciparum (isolate 3D7)) (UniProt Q8IBS5). Put plainly: PfCDPK4 kinase inhibitors, biochemical, TCAMS library (AID 1159588; cut-off not given, nearly all actives have IC50 up to about 0.91 µM). Conditions: recombinant PfCDPK4, Kinase-Glo ATP depletion luminescence.
Sequence of Calcium-dependent protein kinase 4 (Plasmodium falciparum (isolate 3D7)) (Q8IBS5 whole entry, looked up): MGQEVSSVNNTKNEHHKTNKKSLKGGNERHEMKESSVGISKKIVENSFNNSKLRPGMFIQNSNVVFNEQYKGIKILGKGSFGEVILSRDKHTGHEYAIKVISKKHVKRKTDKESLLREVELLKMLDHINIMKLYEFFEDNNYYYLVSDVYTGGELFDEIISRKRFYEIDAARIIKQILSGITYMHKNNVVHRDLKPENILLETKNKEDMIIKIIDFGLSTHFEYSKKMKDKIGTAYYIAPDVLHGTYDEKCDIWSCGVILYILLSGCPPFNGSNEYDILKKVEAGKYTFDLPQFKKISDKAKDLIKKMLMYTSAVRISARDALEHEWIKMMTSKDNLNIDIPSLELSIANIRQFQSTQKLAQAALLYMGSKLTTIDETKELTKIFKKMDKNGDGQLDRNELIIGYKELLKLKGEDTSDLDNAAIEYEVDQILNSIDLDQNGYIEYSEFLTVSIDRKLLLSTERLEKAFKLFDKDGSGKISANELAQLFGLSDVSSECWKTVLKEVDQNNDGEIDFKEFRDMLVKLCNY

Sequence of Plasmodium falciparum protein kinase 6 (PK6, PF3D7_1337100) (Q8IDW1 1-305): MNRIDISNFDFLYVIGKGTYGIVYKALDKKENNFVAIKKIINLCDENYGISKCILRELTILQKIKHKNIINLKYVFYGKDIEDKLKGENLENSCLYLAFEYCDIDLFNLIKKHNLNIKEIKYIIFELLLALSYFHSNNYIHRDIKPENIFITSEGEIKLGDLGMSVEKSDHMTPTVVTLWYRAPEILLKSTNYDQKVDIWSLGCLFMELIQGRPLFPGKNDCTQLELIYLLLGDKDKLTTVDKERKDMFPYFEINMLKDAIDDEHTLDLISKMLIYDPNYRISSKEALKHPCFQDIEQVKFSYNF
Sequence of Calcium-dependent protein kinase 1 (Plasmodium falciparum (isolate 3D7)) (P62344 whole entry, looked up): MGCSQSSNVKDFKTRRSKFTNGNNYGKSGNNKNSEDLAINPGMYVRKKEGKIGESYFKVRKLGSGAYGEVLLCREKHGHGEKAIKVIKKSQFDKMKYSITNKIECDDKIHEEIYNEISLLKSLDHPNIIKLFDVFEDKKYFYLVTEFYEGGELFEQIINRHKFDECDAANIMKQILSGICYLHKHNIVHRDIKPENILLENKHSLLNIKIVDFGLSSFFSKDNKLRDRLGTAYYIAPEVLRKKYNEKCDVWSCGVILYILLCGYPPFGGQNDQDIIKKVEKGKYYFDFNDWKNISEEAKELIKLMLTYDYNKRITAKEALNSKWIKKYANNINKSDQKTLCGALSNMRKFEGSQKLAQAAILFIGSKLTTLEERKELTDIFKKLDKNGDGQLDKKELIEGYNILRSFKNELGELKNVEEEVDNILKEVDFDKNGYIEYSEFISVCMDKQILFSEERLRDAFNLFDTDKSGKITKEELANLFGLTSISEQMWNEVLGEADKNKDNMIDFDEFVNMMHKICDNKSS
Sequence of Protein kinase 7 (PK7), Plasmodium falciparum 3D7 (PF3D7_0213400) (Q7YTF7 1-343): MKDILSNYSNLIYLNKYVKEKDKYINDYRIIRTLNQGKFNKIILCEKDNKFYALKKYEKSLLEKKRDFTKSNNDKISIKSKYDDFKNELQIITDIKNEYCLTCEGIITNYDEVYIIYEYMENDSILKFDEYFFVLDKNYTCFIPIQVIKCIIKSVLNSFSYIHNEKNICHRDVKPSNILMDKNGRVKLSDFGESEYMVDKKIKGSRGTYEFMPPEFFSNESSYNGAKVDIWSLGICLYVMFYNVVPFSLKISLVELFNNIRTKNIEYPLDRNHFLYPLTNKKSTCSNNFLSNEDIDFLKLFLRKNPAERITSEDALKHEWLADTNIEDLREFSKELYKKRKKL
Sequence of L-lactate dehydrogenase (Plasmodium falciparum (isolate CDC / Honduras)) (Q27743 whole entry, looked up): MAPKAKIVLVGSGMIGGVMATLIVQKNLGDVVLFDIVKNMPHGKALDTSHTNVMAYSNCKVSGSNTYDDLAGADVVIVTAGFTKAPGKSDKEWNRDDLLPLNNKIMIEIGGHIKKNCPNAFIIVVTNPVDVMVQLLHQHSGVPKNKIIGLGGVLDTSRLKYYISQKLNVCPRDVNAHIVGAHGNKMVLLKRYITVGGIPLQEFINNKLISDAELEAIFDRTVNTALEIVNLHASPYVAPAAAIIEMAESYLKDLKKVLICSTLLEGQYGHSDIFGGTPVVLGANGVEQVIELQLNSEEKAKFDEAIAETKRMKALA

Regarding `COc1cc(C(C)C)ccc1N1CCN(CCCCNC(=O)c2ccc(NC(=O)c3ccc(Cl)cc3)cc2)CC1`, the growth inhibition in assay [1] was 81% (active); in assay [4] it was 98% (active). Besides, the figures for the inhibition in assay [2] and in assay [3] were 25% and 3%, respectively. Moreover, the result in assay [5], in assay [6], in assay [7] and in assay [8] was inactive.

For `CCN(CC)CCCC(C)Nc1c2ccccc2nc2ccc3ccccc3c12` (stereo not given), the figures for the growth inhibition in assay [1] and in assay [4] were 89% (active) and 100% (active), respectively. Further, the inhibition in assay [2] is 24%; in assay [3], 1%. The outcome in assay [5], in assay [6], in assay [7] and in assay [8] was inactive.

For the molecule `CSCCCN1CCC(O)(c2ccc3oc(C(=O)Nc4ccc5sc(C)nc5c4)cc3c2)CC1`, the growth inhibition in assay [1] was 69% (active); in assay [4], 101% (active). Moreover, the inhibition was 10% in assay [2] and 4% in assay [3]. Also, the result in assay [5], in assay [6], in assay [7] and in assay [8] was inactive.

Turning to `COc1ccc2nc(SC(C)C(=O)c3c[nH]c4ccccc34)[nH]c2c1` (stereo not given), the values for the growth inhibition in assay [1] and in assay [4] were 98% (active) and 100% (active), respectively. For the same molecule, the values for the inhibition in assay [2] and in assay [3] were -3% and 0%, respectively. Further, the outcome in assay [5], in assay [6], in assay [7] and in assay [8] was inactive.

Consider `O=C(/C=C/c1ccc(Cl)c(Cl)c1)NCCCCCN1CCC(NC(=O)Nc2ccc(Cl)c(Cl)c2)CC1`, for which the growth inhibition was 1% in assay [1] and 102% (active) in assay [4]. Also, the inhibition was 23% in assay [2] and 0% in assay [3]. Moreover, the result in assay [5], in assay [6], in assay [7] and in assay [8] was inactive.

With `CCC1(CC)N=C(N)N=C(N)C1c1ccc(Cl)c(Cl)c1` (stereo not given), the growth inhibition in assay [1] was 20%; in assay [4] it was 98% (active). In addition, the results for the inhibition in assay [2] and in assay [3] were -16% and 7%, respectively. The outcome in assay [5], in assay [6], in assay [7] and in assay [8] was inactive.

With `N#Cc1cccc(CN2CCCN(c3ccc(NC(=O)c4cccs4)cc3)CC2)c1`, the growth inhibition was 95% (active) in assay [1] and 96% (active) in assay [4]. In addition, the inhibition in assay [2] and in assay [3] was -2% each time. Further, the result in assay [5], in assay [6], in assay [7] and in assay [8] was inactive.

Take `COC(=O)c1ccc(NC(=O)Nc2ccc(Cn3ncc(N4CCCNCC4)c(Cl)c3=O)cc2)cc1`: the growth inhibition was 43% in assay [1] and 83% (active) in assay [4]. Moreover, the inhibition in assay [2] and in assay [3] was -1% in each case. In addition, the outcome in assay [5], in assay [6], in assay [7] and in assay [8] was inactive.

For `Nc1nc(N)c2c(ccc3c2ccn3CCCCO)n1`, the growth inhibition was 49% in assay [1] and 93% (active) in assay [4]. For the same molecule, the inhibition is 61% (active) in assay [2] and -2% in assay [3]. The result in assay [5], in assay [6], in assay [7] and in assay [8] was inactive.

On to `O=C(Nc1cccc(F)c1)c1ccc(C(=O)NC2CCN(CC3CCCCC3)CC2)cc1`, for which the growth inhibition is 16% in assay [1] and 96% (active) in assay [4]. Moreover, the inhibition is 22% in assay [2] and -7% in assay [3]. The result in assay [5], in assay [6], in assay [7] and in assay [8] was inactive.

Consider `COc1ccccc1N1CCN(Cc2c(NC(C)=O)sc(C)c2C)CC1`, for which the figures for the growth inhibition in assay [1] and in assay [4] were 80% (active) and 95% (active), respectively. Further, the inhibition in assay [2] is 9%; in assay [3] it was 3%. The result in assay [5], in assay [6], in assay [7] and in assay [8] was inactive.

As for `CN(C(=O)c1ccc(Br)cc1)c1ccccc1[N+](=O)[O-]`, the figures for the growth inhibition in assay [1] and in assay [4] were 0% and 96% (active), respectively. The results for the inhibition in assay [2] and in assay [3] were 3% and 2%, respectively. Moreover, the result in assay [5], in assay [6], in assay [7] and in assay [8] was inactive.

Regarding `CCC(CC)CN1C(=O)C(c2ccccc2)(c2ccccc2)N=C1N`, the growth inhibition was 81% (active) in assay [1] and 97% (active) in assay [4]. Besides, the figures for the inhibition in assay [2] and in assay [3] were 14% and -3%, respectively. The result in assay [5], in assay [6], in assay [7] and in assay [8] was inactive.

With `Cc1cc(NCc2ccccc2)nc2cc(O)ccc12`, the growth inhibition was 80% (active) in assay [1] and 98% (active) in assay [4]. Also, the inhibition in assay [2] is -7%; in assay [3], 6%. The result in assay [5], in assay [6], in assay [7] and in assay [8] was inactive.

As for `CN1CCN(CC(O)CNC(=O)Nc2ccc(Cl)cc2)CC1` (stereo not given), the growth inhibition in assay [1] is 98% (active); in assay [4] it was 99% (active). The inhibition in assay [2] was 1%; in assay [3], -3%. Moreover, the result in assay [5], in assay [6], in assay [7] and in assay [8] was inactive.

On to `CN1CCN(c2cccc(NC(=O)c3ccc(-c4ccc(C#N)cc4)cc3)c2)CC1`, for which the growth inhibition in assay [1] is 7%; in assay [4], 84% (active). Moreover, the inhibition in assay [2] was 31%; in assay [3], 2%. In addition, the outcome in assay [5], in assay [6], in assay [7] and in assay [8] was inactive.

On to `C=CCn1c(=N)c(C(=O)NCc2ccc(F)cc2)cc2c(=O)n3cccc(C)c3nc21`, for which the growth inhibition was 11% in assay [1] and 92% (active) in assay [4]. Besides, the results for the inhibition in assay [2] and in assay [3] were 16% and -2%, respectively. In addition, the outcome in assay [5], in assay [6], in assay [7] and in assay [8] was inactive.

As to `N#Cc1ccc(S(=O)(=O)N2C(c3cccc([N+](=O)[O-])c3)C(C(=O)c3ccccc3)N(C3CCCCC3)C2c2cccc([N+](=O)[O-])c2)cc1` (stereo not given), the growth inhibition in assay [1] is 79% (active); in assay [4], 83% (active). For the same molecule, the inhibition is 16% in assay [2] and -1% in assay [3]. In addition, the outcome in assay [5], in assay [6], in assay [7] and in assay [8] was inactive.

Consider `c1cncc(CN2CCCN(c3ccc4c(c3)CCN(Cc3ccc(-c5ncc[nH]5)cc3)CC4)CC2)c1`, for which the growth inhibition in assay [1] was 33%; in assay [4] it was 99% (active). Moreover, the inhibition was 7% in assay [2] and 2% in assay [3]. Further, the outcome in assay [5], in assay [6], in assay [7] and in assay [8] was inactive.

Regarding `Cc1csc(-c2nc(NCc3cccnc3)ncc2-c2ccsc2)n1`, the values for the growth inhibition in assay [1] and in assay [4] were 74% (active) and 87% (active), respectively. In addition, the inhibition in assay [2] was -5%; in assay [3] it was -1%. For the same molecule, the outcome in assay [5], in assay [6], in assay [7] and in assay [8] was inactive.

The inhibition is the change of the read-out against control, counted positive when it falls.
